# Reference: PubChem BioAssay (EPA / NIEHS)
# Several values for one entry are separate records, joined by “and”; a condition that tells them apart may be missing. Equal values may be shown once. Inconclusive results are not listed. The source holds several records for some structures; these can differ, active in one and inactive in another. Activity calls are given as the source filed them. Rule for the calls, unless noted: active = hit-call score of the fitted dose curve at least 0.9, where 1 is the maximum; inconclusive = response in the unintended direction; inactive = score below 0.9.
# Tests used:
# [1] = biological target: Cytochrome P450 2C18 (Homo sapiens) (UniProt P33260); test: NVS_ADME_hCYP2C18: NovaScreen (NVS) CYP450-related Enzyme Activity (ADME) Assay for human CYP2C18 (AID 2283103; active = hit-call score of the fitted dose curve at least 0.9, where 1 is the maximum; inactive = score below 0.9)
# Sequence of Cytochrome P450 2C18 (Homo sapiens) (P33260 whole entry, looked up): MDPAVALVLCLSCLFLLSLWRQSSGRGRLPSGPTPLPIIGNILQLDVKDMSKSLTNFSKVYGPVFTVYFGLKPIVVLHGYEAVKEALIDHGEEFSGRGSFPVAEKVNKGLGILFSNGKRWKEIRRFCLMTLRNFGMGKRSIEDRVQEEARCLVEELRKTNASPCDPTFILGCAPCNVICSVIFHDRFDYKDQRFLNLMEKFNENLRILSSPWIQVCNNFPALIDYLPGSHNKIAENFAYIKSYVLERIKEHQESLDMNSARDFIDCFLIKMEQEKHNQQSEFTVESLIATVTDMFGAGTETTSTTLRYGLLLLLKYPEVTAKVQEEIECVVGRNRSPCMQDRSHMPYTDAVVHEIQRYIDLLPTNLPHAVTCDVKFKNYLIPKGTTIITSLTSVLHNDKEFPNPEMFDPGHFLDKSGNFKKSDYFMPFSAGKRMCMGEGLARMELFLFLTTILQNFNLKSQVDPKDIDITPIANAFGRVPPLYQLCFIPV
# Procedure: (§1) NVS_ADME_hCYP2C18 is a biochemical, single-readout assay that uses extracted gene-proteins in a cell-free assay. Measurements were taken 0.5 hour after chemical dosing in a 96-well plate.NVS_ADME_hCYP2C18 is one of one assay component(s) measured or calculated from the NVS_ADME_hCYP2C18 assay. It is designed to make measurements of enzyme activity, a form of enzyme reporter, as detected with fluorescence intensity signals by Fluorescence technology.Data from the assay component NVS_ADME_hCYP2C18 was analyzed into 1 assay endpoint. This assay endpoint, NVS_ADME_hCYP2C18, was analyzed in the positive analysis fitting direction relative to Acetonitrile as the negative control and baseline of activity. Using a type of enzyme reporter, loss-of-signal activity can be used to understand changes in the enzymatic activity as they relate to the gene CYP2C18. Furthermore, this assay endpoint can be referred to as a primary readout, because this assay has produced multiple assay endpoints where this one serves a enzymatic activity function. To generalize the intended target to other relatable targets, this assay endpoint is annotated to the cyp intended target family, where the subfamily is xenobiotic metabolism.
# Binding assays used specific radioligands (tritiated, iodinated) with non-radioactive competitive displacement ligands in agonist or antagonist protocols (as indicated) and various reference compounds and inhibitors to titrate specific binding to receptors and transporters. Most enzyme assays (CYPs, kinases, phosphatases, proteases, HDACs) used recombinant protein and specific substrates (fluorescence mostly, some colorimetric and radioactive) and inhibitors, followed by a biochemical separation of substrate and product. All assays for the biochemical HTS were initially run in duplicate at a single concentration (10 uM for CYP450 assays and 25 uM for all others). […]
# [2] = biological target: human CYP2C9, CYP2C9 (gene 1559) (UniProt P11712); test: NVS_ADME_hCYP2C9: NovaScreen (NVS) CYP450-related Enzyme Activity (ADME) Assay for human CYP2C9 (AID 2283108)
# Sequence of human CYP2C9, CYP2C9 (gene 1559) (P11712 whole entry, looked up): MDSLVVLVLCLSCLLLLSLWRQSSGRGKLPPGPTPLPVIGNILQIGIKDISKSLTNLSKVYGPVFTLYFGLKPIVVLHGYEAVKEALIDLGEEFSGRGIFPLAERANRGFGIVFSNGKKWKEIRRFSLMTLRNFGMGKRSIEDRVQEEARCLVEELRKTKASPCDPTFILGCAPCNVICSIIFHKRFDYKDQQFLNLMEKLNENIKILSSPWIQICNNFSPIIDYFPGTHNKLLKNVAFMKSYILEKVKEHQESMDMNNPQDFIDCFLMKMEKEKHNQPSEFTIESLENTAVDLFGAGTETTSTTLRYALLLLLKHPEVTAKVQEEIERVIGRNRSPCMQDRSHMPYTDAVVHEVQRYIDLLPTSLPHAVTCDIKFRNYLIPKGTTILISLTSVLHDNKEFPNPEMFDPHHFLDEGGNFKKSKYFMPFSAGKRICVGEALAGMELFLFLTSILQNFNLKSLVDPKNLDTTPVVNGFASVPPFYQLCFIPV
# Procedure, shortened: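 Fluorescence readout of CYP2C9 activity (SF9-expressed human enzyme) at 0.75 h. The primary screen used 10 uM in duplicate, with concentration-response follow-up for actives; acetonitrile was the negative control.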
# [3] = biological target: Cytochrome P450 3A4 (Homo sapiens) (UniProt P08684); test: NVS_ADME_hCYP3A4: NovaScreen (NVS) CYP450-related Enzyme Activity (ADME) Assay for human CYP3A4 (AID 2283110)
# Sequence of Cytochrome P450 3A4 (Homo sapiens) (P08684 whole entry, looked up): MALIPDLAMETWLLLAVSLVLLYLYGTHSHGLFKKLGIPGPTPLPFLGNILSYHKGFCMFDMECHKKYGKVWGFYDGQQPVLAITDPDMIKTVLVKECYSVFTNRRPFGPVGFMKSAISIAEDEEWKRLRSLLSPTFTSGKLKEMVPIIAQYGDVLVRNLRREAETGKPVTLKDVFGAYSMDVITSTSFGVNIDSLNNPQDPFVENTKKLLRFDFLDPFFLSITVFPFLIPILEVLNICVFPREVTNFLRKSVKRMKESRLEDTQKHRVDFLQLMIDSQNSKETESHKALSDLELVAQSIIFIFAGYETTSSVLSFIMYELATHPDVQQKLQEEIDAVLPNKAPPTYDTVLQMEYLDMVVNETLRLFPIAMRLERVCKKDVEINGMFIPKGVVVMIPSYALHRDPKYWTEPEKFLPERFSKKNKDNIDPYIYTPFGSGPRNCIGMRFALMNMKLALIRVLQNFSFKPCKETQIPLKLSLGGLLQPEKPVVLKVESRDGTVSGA
# Procedure, shortened: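 Compounds were first screened in duplicate at 10 uM against recombinant CYP3A4 produced in insect cells, then actives were run in concentration series. Enzyme activity was measured by fluorescence after 0.33 hour, with acetonitrile as baseline.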
# [4] = system: rat CYP2B1, gene 24300; test: NVS_ADME_rCYP2B1: NovaScreen (NVS) CYP450-related Enzyme Activity (ADME) Assay for rat CYP2B1 (AID 2283117)
# Procedure, shortened: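 Recombinant rat CYP2B1 with fluorogenic substrate, read at 0.75 h. Primary screen in duplicate at 10 uM; compounds meeting threshold (e.g., 30% inhibition) re-run in concentration-response up to 20 uM. Fitted against acetonitrile control.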
# [5] = biological target: human CYP1A2, CYP1A2 (gene 1544) (UniProt P05177); test: NVS_ADME_hCYP1A2: NovaScreen (NVS) CYP450-related Enzyme Activity (ADME) Assay for human CYP1A2 (AID 2283102);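 for AC50: potency for inhibition since loss of fluorescence marks reduced CYP1A2 activity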
# Sequence of human CYP1A2, CYP1A2 (gene 1544) (P05177 whole entry, looked up): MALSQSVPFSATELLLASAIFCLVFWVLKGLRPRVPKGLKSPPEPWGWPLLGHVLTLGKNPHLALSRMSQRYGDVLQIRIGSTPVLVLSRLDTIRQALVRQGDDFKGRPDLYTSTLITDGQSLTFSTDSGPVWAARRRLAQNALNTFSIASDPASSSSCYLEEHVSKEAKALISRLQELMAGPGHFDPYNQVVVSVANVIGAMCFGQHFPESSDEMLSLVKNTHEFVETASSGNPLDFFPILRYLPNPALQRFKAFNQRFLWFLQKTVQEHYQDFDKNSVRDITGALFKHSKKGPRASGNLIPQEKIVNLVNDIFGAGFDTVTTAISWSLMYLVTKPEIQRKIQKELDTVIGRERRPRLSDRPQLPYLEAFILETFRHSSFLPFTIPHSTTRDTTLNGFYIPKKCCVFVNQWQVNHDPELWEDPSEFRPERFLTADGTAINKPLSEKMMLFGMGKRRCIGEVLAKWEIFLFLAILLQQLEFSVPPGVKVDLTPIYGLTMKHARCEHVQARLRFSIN
# Procedure, shortened: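 Cell-free recombinant human CYP1A2 expressed in insect cells, with fluorogenic substrate; fluorescence intensity read 0.5 h after dosing. Loss of signal relative to acetonitrile baseline scored. Primary screen in duplicate at 10 uM; actives retested in concentration series.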
# [6] = biological target: rat CYP2A1, Cyp2a1 (gene 24894) (UniProt P11711); test: NVS_ADME_rCYP2A1: NovaScreen (NVS) CYP450-related Enzyme Activity (ADME) Assay for rat CYP2A1 (AID 2283114; active = hit-call score of the fitted dose curve at least 0.9, where 1 is the maximum; inactive = score below 0.9)
# Sequence of rat CYP2A1, Cyp2a1 (gene 24894) (P11711 whole entry, looked up): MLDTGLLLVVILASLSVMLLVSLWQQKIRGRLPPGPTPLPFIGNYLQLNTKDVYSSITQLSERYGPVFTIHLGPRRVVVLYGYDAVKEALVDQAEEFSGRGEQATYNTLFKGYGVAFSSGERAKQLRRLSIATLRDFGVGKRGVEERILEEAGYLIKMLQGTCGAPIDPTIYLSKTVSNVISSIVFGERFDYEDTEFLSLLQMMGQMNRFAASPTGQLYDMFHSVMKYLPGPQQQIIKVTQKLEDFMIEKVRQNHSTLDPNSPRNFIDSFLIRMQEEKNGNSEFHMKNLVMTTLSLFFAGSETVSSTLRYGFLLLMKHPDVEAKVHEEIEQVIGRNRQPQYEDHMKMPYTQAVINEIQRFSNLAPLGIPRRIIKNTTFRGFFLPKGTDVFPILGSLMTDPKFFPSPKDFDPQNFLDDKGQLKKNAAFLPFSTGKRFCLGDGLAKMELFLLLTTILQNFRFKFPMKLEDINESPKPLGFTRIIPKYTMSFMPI
# Procedure, shortened: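 Recombinant rat CYP2A1, cell-free, fluorogenic substrate turnover read by fluorescence intensity 0.75 h after dosing. Primary screen at 10 uM in duplicate; actives rerun as concentration-response up to 20 uM; loss of signal versus acetonitrile control.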
# [7] = biological target: rat CYP2A2, Cyp2a2 (gene 24895) (UniProt P15149); test: NVS_ADME_rCYP2A2: NovaScreen (NVS) CYP450-related Enzyme Activity (ADME) Assay for rat CYP2A2 (AID 2283116)
# Sequence of rat CYP2A2, Cyp2a2 (gene 24895) (P15149 whole entry, looked up): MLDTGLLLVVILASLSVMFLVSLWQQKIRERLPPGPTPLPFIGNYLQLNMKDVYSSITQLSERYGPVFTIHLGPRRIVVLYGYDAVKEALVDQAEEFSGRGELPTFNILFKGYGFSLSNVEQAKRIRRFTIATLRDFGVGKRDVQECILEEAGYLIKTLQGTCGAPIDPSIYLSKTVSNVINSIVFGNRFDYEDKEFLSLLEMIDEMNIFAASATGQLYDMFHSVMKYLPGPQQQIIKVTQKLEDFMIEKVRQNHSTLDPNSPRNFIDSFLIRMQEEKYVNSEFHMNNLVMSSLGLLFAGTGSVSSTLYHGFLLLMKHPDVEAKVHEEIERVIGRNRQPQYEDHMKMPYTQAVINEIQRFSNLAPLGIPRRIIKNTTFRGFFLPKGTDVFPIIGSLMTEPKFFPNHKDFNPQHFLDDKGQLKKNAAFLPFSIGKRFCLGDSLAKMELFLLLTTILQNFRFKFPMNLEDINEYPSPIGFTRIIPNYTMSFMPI
# Procedure: as §1, with “NVS_ADME_rCYP2A2” for “NVS_ADME_hCYP2C18”, “0.2” for “0.5”, “plate.NVS_ADME_rCYP2A2” for “plate.NVS_ADME_hCYP2C18”, “NVS_ADME_rCYP2A2,” for “NVS_ADME_hCYP2C18,”, “Cyp2a2.” for “CYP2C18.”
# Binding assays used specific radioligands (tritiated, iodinated) with non-radioactive competitive displacement ligands in agonist or antagonist protocols (as indicated) and various reference compounds and inhibitors to titrate specific binding to receptors and transporters. Most enzyme assays (CYPs, kinases, phosphatases, proteases, HDACs) used recombinant protein and specific substrates (fluorescence mostly, some colorimetric and radioactive) and inhibitors, followed by a biochemical separation of substrate and product. All assays for the biochemical HTS were initially run in duplicate at a single concentration (10 uM for CYP450 assays and 25 uM for all others). Assay-chemical combinations meeting a pre-defined threshold (e.g., 30% inhibition and other criteria defined below) were then run in singleton concentration-response format with maximum concentration of 20 uM for CYPs and 50 uM for all others. Each assay was run with positive and negative controls, and concurrent controls on every plate. The follow-up (secondary) screen tested active chemical-pairs in concentration series, as well as a few additional assays not tested in the primary screen, some selected negative inactives, and several cases re-run in the concentration series for confirmatory purposes.
# [8] = biological target: human CYP2D6, CYP2D6 (gene 1565) (UniProt P10635); test: NVS_ADME_hCYP2D6: NovaScreen (NVS) CYP450-related Enzyme Activity (ADME) Assay for human CYP2D6 (AID 2283107)
# Sequence of human CYP2D6, CYP2D6 (gene 1565) (P10635 whole entry, looked up): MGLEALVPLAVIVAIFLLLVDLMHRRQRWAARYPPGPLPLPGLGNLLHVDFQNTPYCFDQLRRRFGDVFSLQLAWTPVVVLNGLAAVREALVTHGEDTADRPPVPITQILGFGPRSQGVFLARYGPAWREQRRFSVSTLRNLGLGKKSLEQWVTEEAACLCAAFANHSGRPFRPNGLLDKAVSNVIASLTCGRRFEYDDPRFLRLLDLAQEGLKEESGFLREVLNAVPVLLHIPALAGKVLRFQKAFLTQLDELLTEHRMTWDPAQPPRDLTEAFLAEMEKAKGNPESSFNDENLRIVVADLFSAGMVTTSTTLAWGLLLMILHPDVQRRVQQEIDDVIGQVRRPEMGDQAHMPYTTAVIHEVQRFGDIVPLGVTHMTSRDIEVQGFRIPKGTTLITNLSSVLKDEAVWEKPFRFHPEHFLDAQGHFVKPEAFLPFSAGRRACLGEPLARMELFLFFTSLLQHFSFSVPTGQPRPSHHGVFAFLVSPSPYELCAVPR
# Procedure, shortened: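 Cell-free assay using recombinant enzyme expressed in insect cells, with fluorescence-intensity readout of enzyme activity 1 hour after chemical dosing. Loss of signal versus acetonitrile negative control indicates inhibition. Primary screen ran in duplicate at 10 uM; actives were retested in concentration series.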
# [9] = biological target: human CYP4F12, CYP4F12 (gene 66002) (UniProt Q9HCS2); test: NVS_ADME_hCYP4F12: NovaScreen (NVS) CYP450-related Enzyme Activity (ADME) Assay for human CYP4F12 (AID 2283111)
# Sequence of human CYP4F12, CYP4F12 (gene 66002) (Q9HCS2 whole entry, looked up): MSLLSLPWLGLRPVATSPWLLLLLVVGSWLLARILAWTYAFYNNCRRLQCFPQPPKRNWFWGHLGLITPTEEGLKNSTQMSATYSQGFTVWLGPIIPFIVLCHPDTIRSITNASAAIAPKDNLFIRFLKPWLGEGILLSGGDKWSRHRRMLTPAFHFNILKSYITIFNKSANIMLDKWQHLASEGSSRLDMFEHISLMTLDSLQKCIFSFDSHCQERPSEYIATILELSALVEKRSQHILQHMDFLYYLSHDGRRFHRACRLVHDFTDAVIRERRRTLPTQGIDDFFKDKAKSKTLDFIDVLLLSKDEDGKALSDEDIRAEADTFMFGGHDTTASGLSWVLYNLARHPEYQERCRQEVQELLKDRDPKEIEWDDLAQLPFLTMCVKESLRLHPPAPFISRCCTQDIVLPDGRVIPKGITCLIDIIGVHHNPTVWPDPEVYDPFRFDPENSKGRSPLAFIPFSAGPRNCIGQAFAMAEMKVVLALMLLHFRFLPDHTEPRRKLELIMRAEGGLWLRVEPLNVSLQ
# Procedure: as §1, with “NVS_ADME_hCYP4F12” for “NVS_ADME_hCYP2C18”, “384-well plate.NVS_ADME_hCYP4F12” for “96-well plate.NVS_ADME_hCYP2C18”, “NVS_ADME_hCYP4F12,” for “NVS_ADME_hCYP2C18,”, “CYP4F12.” for “CYP2C18.”, “metabolism. […]” for “metabolism.”
# [10] = biological target: human CYP2J2, CYP2J2 (gene 1573) (UniProt P51589); test: NVS_ADME_hCYP2J2: NovaScreen (NVS) CYP450-related Enzyme Activity (ADME) Assay for human CYP2J2 (AID 2283106)
# Sequence of human CYP2J2, CYP2J2 (gene 1573) (P51589 whole entry, looked up): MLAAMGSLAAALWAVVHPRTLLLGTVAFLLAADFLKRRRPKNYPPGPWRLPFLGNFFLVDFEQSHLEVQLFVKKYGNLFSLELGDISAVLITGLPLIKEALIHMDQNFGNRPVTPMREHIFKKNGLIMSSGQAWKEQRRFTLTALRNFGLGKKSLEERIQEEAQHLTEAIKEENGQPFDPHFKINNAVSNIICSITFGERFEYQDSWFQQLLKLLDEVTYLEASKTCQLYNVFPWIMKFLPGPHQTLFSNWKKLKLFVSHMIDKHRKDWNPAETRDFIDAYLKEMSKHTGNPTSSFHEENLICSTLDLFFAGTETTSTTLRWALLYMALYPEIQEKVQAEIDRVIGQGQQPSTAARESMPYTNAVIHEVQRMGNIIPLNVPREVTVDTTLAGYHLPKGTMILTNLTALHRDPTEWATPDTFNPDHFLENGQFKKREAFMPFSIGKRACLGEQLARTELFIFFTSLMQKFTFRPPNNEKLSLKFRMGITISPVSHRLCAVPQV
# Procedure: as §1, with “NVS_ADME_hCYP2J2” for “NVS_ADME_hCYP2C18”, “1” for “0.5”, “plate.NVS_ADME_hCYP2J2” for “plate.NVS_ADME_hCYP2C18”, “NVS_ADME_hCYP2J2,” for “NVS_ADME_hCYP2C18,”, “CYP2J2.” for “CYP2C18.”, “metabolism. […]” for “metabolism.”
structure (smiles),measurement,setting,value
O=C1C2(Cl)C3(Cl)C4(Cl)C(Cl)(Cl)C5(Cl)C3(Cl)C1(Cl)C5(Cl)C24Cl (centres undefined),AC50,[1],0.519 µM (active)
same,AC50,[2],82.1 nM (active) and 2.8 µM (active) and 487 nM (active)
same,outcome,[3],inactive
same,AC50,[4],1.61 µM (active) and 5.98 µM (active)
same,outcome,[4],inactive
CC(C)(c1ccccc1)c1ccc(O)c(C(C)(C)c2ccccc2)c1,outcome,[3],inactive
O=C(O)C(F)(F)C(F)(F)C(F)(F)C(F)(F)C(F)(F)C(F)(F)C(F)(F)C(F)(F)C(F)(F)C(F)(F)F,AC50,[2],1.58 µM (active)
Fc1ccc(C2(Cn3cncn3)OC2c2ccccc2Cl)cc1 (centres undefined),AC50,[5],5.36 µM (active)
same,AC50,[2],6.5 µM (active)
same,AC50,[3],5.96 µM (active)
same,AC50,[6],2.98 µM (active)
same,AC50,[7],0.353 µM (active)
same,AC50,[4],3.09 µM (active)
COc1cc2c(cc1OC)[C@@]13CCN4CC5=CCO[C@H]6CC(=O)N2[C@H]1[C@H]6[C@H]5C[C@H]43,AC50,[8],5 µM (active)
O=C(Nc1ccc2[nH]ccc2c1)c1cc2cc(F)ccc2n1Cc1cccc(F)c1,outcome,[5],inactive
CC(C)(C)c1cc(O)ccc1O,AC50,[8],7.54 µM (active)
same,AC50,[2],5.93 µM (active)
same,outcome,[3],inactive
COc1cc(-c2ccc(N)c(OC)c2)ccc1N,AC50,[5],1.27 µM (active)
same,outcome,[5],inactive
same,AC50,[2],7.03 µM (active)
CC1(C)CCC(Cc2ccc(Cl)cc2)C1(O)Cn1cncn1 (centres undefined),AC50,[2],0.419 µM (active)
same,AC50,[3],2.75 µM (active)
same,AC50,[6],2.5 µM (active)
same,AC50,[7],0.0404 µM (active)
same,AC50,[4],0.385 µM (active)
Nc1ccc(-c2ccc(N)c(Cl)c2)cc1Cl,AC50,[2],1.24 µM (active)
Clc1ccc(C2(Cn3cncn3)CC(Br)CO2)c(Cl)c1 (centres undefined),AC50,[1],6.47 µM (active)
same,AC50,[2],6.63 µM (active)
same,AC50,[3],2 µM (active)
same,AC50,[6],0.577 µM (active)
same,AC50,[7],0.0829 µM (active)
same,AC50,[4],0.0411 µM (active)
BrCCBr,outcome,[7],inactive
Cn1sc(Cl)cc1=O,outcome,[5],inactive
same,AC50,[3],2.77 µM (active)
CCCCCCCCC(=O)NCc1ccc(O)c(OC)c1,AC50,[8],3.45 µM (active)
same,AC50,[2],3.95 µM (active)
CCOP(=S)(OCC)SCSP(=S)(OCC)OCC,outcome,[5],inactive
CC12CC1(C)C(=O)N(c1cc(Cl)cc(Cl)c1)C2=O (centres undefined),outcome,[3],inactive
same,AC50,[6],0.881 µM (active)
same,AC50,[7],4.98 µM (active)
CCOC(=O)Nc1cccc(OC(=O)Nc2ccccc2)c1,AC50,[5],11.4 µM (active)
same,AC50,[6],6.84 µM (active)
CC(C)C1CCC(Cc2ccc(Cl)cc2)C1(O)Cn1cncn1 (centres undefined),AC50,[7],0.106 µM (active)
same,AC50,[4],2.04 µM (active)
COP(=S)(OC)Oc1ccc(S(=O)(=O)N(C)C)cc1,AC50,[2],0.0779 µM (active)
CCOP(=S)(OCC)Oc1ccc(S(C)=O)cc1 (centres undefined),AC50,[2],3.31 µM (active)
Nc1cccc2ccccc12,AC50,[8],3.45 µM (active)
CC(=O)[O][Hg][c]1ccccc1,AC50,[5],3.31 µM (active)
same,AC50,[8],4.16 µM (active)
same,AC50,[2],9.85 µM (active)
same,AC50,[3],1.28 µM (active)
same,AC50,[9],1.9 µM (active)
COP(=S)(OC)Oc1ccc(Sc2ccc(OP(=S)(OC)OC)cc2)cc1,AC50,[5],7.61 µM (active)
same,AC50,[1],5.83 µM (active)
same,AC50,[10],3.3 µM (active)
same,AC50,[2],505 nM (active) and 5.52 µM (active)
CCC(=O)C(CC(C)N(C)C)(c1ccccc1)c1ccccc1 (centres undefined),AC50,[8],1.23 µM (active)
